Screening results deposited in PubChem BioAssay by several laboratories.
A selection: hits, their analogues and other compounds. The true share with any hit is near 7.6%.
M1 antagonist: blocks the rat M1 muscarinic receptor response to acetylcholine; P08482; CHO-M1 cells, Fluo-4 calcium, ACh EC80 antagonist mode; hits give low values; B-score at 10 µM; actives 3.4% (n = 64,000); AID 628;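 active means calcium fluorescence response, raw or row-and-column corrected B-score, differing from the plate sample mean either way at a set confidence level, mostly lower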
Cav32 inh: inhibitors of human Cav3.2 T-type calcium channel; O95180; Cav3.2-expressing cells, Fluo-4 calcium fluorescence FDSS; hits give low values; B-score at 10 µM; actives 4% (n = 100,000);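 active means single-dose well whose peak fluorescence ratio is a statistical outlier from its plate by either plate-standardised score or position-corrected B-score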
Target sequence (O95180 whole entry, looked up): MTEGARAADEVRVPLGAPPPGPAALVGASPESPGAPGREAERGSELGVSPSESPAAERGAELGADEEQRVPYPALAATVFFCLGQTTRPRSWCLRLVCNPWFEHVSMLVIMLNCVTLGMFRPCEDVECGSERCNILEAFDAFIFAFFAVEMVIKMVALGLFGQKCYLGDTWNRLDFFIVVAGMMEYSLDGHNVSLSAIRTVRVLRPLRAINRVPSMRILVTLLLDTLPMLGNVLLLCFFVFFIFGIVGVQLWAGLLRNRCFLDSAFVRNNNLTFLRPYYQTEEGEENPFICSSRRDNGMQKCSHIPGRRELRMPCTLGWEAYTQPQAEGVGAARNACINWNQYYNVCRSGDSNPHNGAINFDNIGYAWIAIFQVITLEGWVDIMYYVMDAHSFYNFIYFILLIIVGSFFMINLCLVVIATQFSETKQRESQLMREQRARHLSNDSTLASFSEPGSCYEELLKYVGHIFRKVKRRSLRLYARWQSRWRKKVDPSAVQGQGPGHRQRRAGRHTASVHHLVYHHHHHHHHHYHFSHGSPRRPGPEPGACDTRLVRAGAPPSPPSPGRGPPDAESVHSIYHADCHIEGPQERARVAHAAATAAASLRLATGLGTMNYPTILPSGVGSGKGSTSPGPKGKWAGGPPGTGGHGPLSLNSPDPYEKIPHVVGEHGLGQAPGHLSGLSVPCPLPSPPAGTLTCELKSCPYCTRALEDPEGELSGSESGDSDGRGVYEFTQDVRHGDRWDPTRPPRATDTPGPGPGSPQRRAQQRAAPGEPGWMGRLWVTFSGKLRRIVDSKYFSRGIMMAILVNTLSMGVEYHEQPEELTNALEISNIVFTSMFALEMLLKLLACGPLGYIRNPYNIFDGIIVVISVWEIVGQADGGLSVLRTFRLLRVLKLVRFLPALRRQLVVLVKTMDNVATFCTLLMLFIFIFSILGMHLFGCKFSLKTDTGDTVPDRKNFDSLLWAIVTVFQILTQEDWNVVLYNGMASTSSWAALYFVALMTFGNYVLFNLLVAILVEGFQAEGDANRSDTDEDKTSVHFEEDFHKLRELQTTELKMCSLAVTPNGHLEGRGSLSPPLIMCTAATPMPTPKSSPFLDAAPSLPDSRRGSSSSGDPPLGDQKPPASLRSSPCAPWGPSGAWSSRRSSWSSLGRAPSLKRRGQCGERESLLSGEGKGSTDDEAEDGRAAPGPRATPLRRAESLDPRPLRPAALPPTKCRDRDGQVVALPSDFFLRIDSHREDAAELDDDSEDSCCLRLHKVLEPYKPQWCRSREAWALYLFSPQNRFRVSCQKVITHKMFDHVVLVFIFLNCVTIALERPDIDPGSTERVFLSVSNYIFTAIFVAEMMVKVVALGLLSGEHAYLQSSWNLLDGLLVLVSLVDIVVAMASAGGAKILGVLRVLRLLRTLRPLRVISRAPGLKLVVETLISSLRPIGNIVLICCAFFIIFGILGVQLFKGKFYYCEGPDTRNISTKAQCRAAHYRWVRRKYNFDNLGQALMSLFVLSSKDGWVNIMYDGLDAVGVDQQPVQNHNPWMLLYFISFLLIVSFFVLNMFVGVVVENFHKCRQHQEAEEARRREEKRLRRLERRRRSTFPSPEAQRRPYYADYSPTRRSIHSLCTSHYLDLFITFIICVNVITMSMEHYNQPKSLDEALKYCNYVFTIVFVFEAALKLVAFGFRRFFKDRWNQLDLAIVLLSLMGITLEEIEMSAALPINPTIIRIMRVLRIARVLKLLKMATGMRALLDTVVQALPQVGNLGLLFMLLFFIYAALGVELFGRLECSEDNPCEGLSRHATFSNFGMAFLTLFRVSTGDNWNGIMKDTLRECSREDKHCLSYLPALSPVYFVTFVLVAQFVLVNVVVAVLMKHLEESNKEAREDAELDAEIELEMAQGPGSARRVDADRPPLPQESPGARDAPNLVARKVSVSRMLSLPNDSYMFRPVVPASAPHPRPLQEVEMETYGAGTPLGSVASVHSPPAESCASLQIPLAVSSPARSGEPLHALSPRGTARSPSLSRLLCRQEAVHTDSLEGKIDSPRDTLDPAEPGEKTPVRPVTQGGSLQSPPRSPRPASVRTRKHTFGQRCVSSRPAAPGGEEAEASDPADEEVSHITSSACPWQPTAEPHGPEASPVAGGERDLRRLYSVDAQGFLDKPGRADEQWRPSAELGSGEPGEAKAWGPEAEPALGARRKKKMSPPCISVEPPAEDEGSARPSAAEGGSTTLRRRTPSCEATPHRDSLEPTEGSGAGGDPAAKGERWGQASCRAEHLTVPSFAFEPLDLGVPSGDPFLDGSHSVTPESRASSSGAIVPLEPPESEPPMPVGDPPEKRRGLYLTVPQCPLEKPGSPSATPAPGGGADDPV
PLAP act: human PLAP activation | P05187 | purified PLAP enzyme, luminescent substrate read-out; hits give high values | activation fold at 20 µM | actives 1.2% (n = 96,000) | AID 696; in the data active means activation fold above about 2
M1 agonist: activates the M1 muscarinic receptor; B-score at 10 µM; CHO-M1 cells, Fluo-4 calcium fluorescence, agonist mode; hits give high values; actives 3% (n = 64,000);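 active means fluorescence rise, raw or as B-score row- and column-corrected plate score, outside the 99.7% band of its plate's samples, either direction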
Active calls of the source: *; . = no result given.

SMILES | M1 antagonist | Cav32 inh | PLAP act | M1 agonist
CCCCCCN(C(=O)CCCCCN1C(=O)NC(c2ccc(C3CCCCC3)cc2)C(C(=O)OCc2ccccc2)=C1C)C(C(=O)NCCCC)c1ccc(OCC(=O)OC)c(C(=O)OC)c1 (stereo not drawn) | . | -0.49 | . | .
CC(C)N(Cc1nc(-c2ccc(Cl)cc2)no1)C(=O)C(c1ccccc1)c1ccccc1 | . | -4.3* | 1.2 | .
CCOc1ccccc1-n1c(SCC(=O)Nc2nccs2)nnc1-c1ccoc1C | 0.99 | -7.2* | 1.4 | -0.83
CC(C)(C)c1nn(-c2ccccc2)c2[nH]c(=O)c(CNCc3ccco3)cc12 | 0.044 | 0.23 | 2.4* | 0.17
CCCCN(CCCC)S(=O)(=O)c1ccc(SCC(=O)OCC)c([N+](=O)[O-])c1 | . | -3.1* | 0.8 | .
O=C(NC1CC1)C1=C[C@H](c2ccc(C(F)(F)F)cc2)C[C@H](OCc2ccc(CO)cc2)O1 | . | 1.3 | . | .
O=C1N/C(=N\N=C\c2ccc3ncccc3c2)SC1Cc1ccc(SC(F)F)cc1 (stereo not drawn) | . | -0.18 | 1.8 | .
CCc1ccccc1N(C)C(=O)CCc1nc(-c2ccc(C)cc2)no1 | -0.35 | -5.5* | 1.8 | 0.96
CCN(CC)S(=O)(=O)c1ccc(NC(=O)CN(c2cccc(C)c2)S(C)(=O)=O)cc1 | . | -4.4* | . | .
CCOc1ccc(N2CC(C(=O)Nc3ncccc3C)CC2=O)cc1 (stereo not drawn) | 0.15 | -0.54 | 1 | 1.1
COc1ccc(NC(=O)c2ccco2)cc1NC(=O)c1cccc(OC(C)C)c1 | 0.11 | -5.6* | 1.3 | 1.5
CSc1nc2n(n1)C(c1cc(Br)ccc1F)C(C(=O)N(C)C)=C(C)N2 (stereo not drawn) | 1.6* | -0.056 | 1.2 | 0.13
CCOc1cc2c3c(c1)C1(C(=O)N3C(C)(C)C=C2C)C(C#N)=C(N)Oc2cc(O)ccc21 (stereo not drawn) | 0.17 | -5.6* | 1.2 | -1.2
COc1cccc(/C=N/NC(=O)CSCC(=O)Nc2ccccc2)c1O | . | -1.5 | 1.4 | .
COc1ccccc1OCc1nnc(SCC(=O)c2cc(Cl)ccc2OC)o1 | 1.4 | -0.63 | 1.1 | 0.3
CC(C)c1cc(C(C)C)c(S(=O)(=O)N2c3ccccc3[C@@]3(Br)C[C@H]4C(=O)N[C@@H](Cc5ccccc5)C(=O)N4[C@@H]23)c(C(C)C)c1 | . | -1.5 | . | .
C=CCNC(=S)NNC(=O)C(CCCC)CC(C)O (stereo not drawn) | . | 0.21 | . | .
CCOC(=O)C(C)Oc1ccc(C2NC(=O)NC(C)=C2C(=O)Nc2ccccc2C)cc1 (stereo not drawn) | -0.014 | -0.83 | 1.5 | 0
C#CCN(C#N)c1nc(NCC)nc(NC(C)C)n1 | 1.1 | 1 | 0.7 | -0.11
Cc1ccc(N(C(=O)Cn2nnc(-c3ccc(F)cc3)n2)C(CC(C)C)C(=O)NCC2CCCO2)cc1 (stereo not drawn) | . | -7.4* | 1.4 | .
COc1ccc(CNCc2cc3c(C(C)(C)C)nn(-c4ccccc4)c3[nH]c2=O)cc1 | . | -1.7 | 2.5* | .
CCC(C)NC(=O)CC(NS(=O)(=O)c1ccc(Cl)cc1)c1ccco1 (stereo not drawn) | . | -0.015 | 1 | .
CC1=CC(C)(C)N(C(=O)CN2C(=O)c3ccccc3C2=O)c2ccccc21 | 0.41 | -1.4 | 1.3 | -0.23
Cc1cccc(NC(=S)NC2CC3CCCC(C2)N3Cc2cccs2)c1 (stereo not drawn) | . | -3 | 1.5 | .
CC(NC(=S)NCCc1ccccc1)C(c1cccs1)N1CCN(C)CC1 (stereo not drawn) | . | 0.81 | . | .
SMILES | M1 antagonist | Cav32 inh | PLAP act | M1 agonist
O=C(Cn1nc(C(F)(F)F)c2c1CCC2)NCc1ccc(Cl)cc1 | . | -4.5* | . | .
CC1c2[nH]c3ccccc3c2CCN1C(=O)Nc1ccccc1 (stereo not drawn) | -0.67 | -12* | . | -0.083
O=C(Cn1nc(C(F)F)cc1C(F)F)NNC(=S)Nc1ccc(Cl)cc1 | . | -1.1 | 2* | .
Cc1ccc2oc(Nc3nc(C)cc(C)n3)nc2c1 | -0.049 | 0.47 | 2.8* | -0.29
O=C(O)c1ccc(NC(=S)NC(NC(=O)c2ccco2)C(Cl)(Cl)Cl)cc1 (stereo not drawn) | . | -4* | 1.1 | .
O=C1CC(SCCc2nc3ccccc3[nH]2)C(=O)N1c1ccc(Cl)cc1 (stereo not drawn) | . | -6.5* | 1.2 | .
COc1cc2c(cc1NC(=O)CN(C)Cc1nc3ccccc3c(=O)[nH]1)oc1ccccc12 | 1.3 | -0.15 | 1.6 | 2
O=C(CSc1ncccc1-c1nc2ccccc2[nH]1)NCc1ccco1 | 0.32 | 0.47 | 2* | -0.81
COc1cc(C(=S)N2CCCC2)cc(OC)c1O | . | 0.074 | 1 | .
O=C(NC(=S)NNC(=O)c1cccs1)c1ccc(Br)o1 | . | -7.4* | 1.2 | .
CCn1c(SCCOc2ccc(Cl)cc2)nnc1-c1cccs1 | -2 | -5.2* | 1.5 | 0.24
CC(C)(C)C(=O)Nc1nc(=S)ss1 | . | -5* | 1.3 | .
Cc1ccc(C(=O)Nc2ccccc2C(=O)N2CC3(C)CC2CC(C)(C)C3)cc1 (stereo not drawn) | . | -5.9* | 1.4 | .
CCOC(=O)c1nn(-c2ccccc2F)c(-c2ccccc2)c1C(=O)c1ccccc1 | . | -4.4* | 1.3 | .
CCN(C(=O)Cc1ccc(Br)cc1)C1CCCCC1 | . | -4.4* | 1 | .
O=C(N/N=C/c1ccco1)c1cc(-c2ccccc2)n[nH]1 | . | -0.71 | . | .
CCn1c(SCC(=O)NCc2ccc3c(c2)OCO3)nnc1-c1cccs1 | 0.52 | 1.3 | 0.8 | 1.1
CCCn1c(N2CCN(CC(=O)c3c[nH]c4ccccc34)CC2)nc2c1c(=O)[nH]c(=O)n2C | -1.2 | 0.81 | 1.8 | 0.38
CN1CCN(c2cc(=O)n(Cc3ccc(F)cc3)c(=O)[nH]2)CC1 | . | 1.6 | 1 | .
c1coc(CNc2nc3ccccc3n2CCN2CCOCC2)c1 | -0.18 | 1.3 | 1.1 | 0.076
O=C(CSc1ncn[nH]1)N1CCN(S(=O)(=O)c2ccc(Cl)cc2)CC1 | . | -0.095 | 2.1* | .
CCOC(=O)C(C(=O)OCC)C(Nc1ccc(Br)cc1)c1ccccc1 (stereo not drawn) | . | -0.21 | 0.9 | .
Cc1ccccc1NS(=O)(=O)c1cc(C(=O)Nc2ccccc2-c2ccccc2)ccc1Cl | . | -3.4* | 1.3 | .
O=C(CN1C(=O)C2CC=CCC2C1=O)Nc1nnc(SCc2c(Cl)cccc2Cl)s1 (stereo not drawn) | . | -0.1 | 1.5 | .
COc1cccc(NC(=S)NCCC(c2ccccc2)c2ccccc2)c1 | . | -6.9* | 1 | .
SMILES | M1 antagonist | Cav32 inh | PLAP act | M1 agonist
CC(C)(C)NC(=O)C1Cc2ccccc2CN1C(=O)Nc1cccc(Cl)c1 (stereo not drawn) | . | -1.3 | 1.1 | .
CCCNS(=O)(=O)c1ccc(CCC(=O)N2CCN(CC)CC2)cc1 | . | 1.1 | 1.7 | .
Cc1c(C(=O)NNc2cc(=O)n(C)c(=O)n2C)cccc1[N+](=O)[O-] | . | 0.57 | . | .
O=C(CSC1CC(=O)N(CC(c2ccccc2)c2ccccc2)C1=O)Nc1ccc(Cl)cc1 (stereo not drawn) | . | -7.4* | 1 | .
C(=C\CSc1ncn[nH]1)/CSc1ncn[nH]1 | -0.88 | . | 2.7* | 0.36
O=C(CN1CCCCC1)Nc1nnc(-c2ccccc2)s1 | 0.44 | -2 | 2* | 0.59
O=C(NCc1ccc(Cl)cc1)c1ccc(Cn2cc(C(F)(F)F)ccc2=O)cc1 | . | -5.7* | 1.1 | .
Cc1cc(/C=C(/C#N)c2cccc(Cl)c2)c(C)n1C | . | . | 1 | .
CCOC(=O)N1CCN(S(=O)(=O)c2cc(OCC(N)=O)c(C)cc2Cl)CC1 | 0 | 0.52 | 1.1 | 0
CSc1nncn1/N=C/c1ccccc1F | . | 0.52 | 0.9 | .
N/C(=N\S(=O)(=O)c1ccc(Cl)s1)c1ccccc1 | 0.65 | -5.8* | 0.6 | 0.085
COc1ccc(-n2nnc3c(=O)n(CC(=O)N4CCCc5ccccc54)cnc32)cc1 | -0.12 | -0.4 | 1.1 | 1.2
